# Screening data: PubChem BioAssay, National Center for Advancing Translational Sciences (NCATS)
# Rows were chosen to be rich in hits. Some 19% of all compounds tested hit in one or more screens of this group.
# HT1080NT lethal = kills 2HG-producing HT-1080-NT fibrosarcoma cells; actives 1.6% (n = 360,000); Potency, µM (doses to about 46.1 µM), for inactives: at the top dose activity, negative = less viability, hits mostly cytotoxic; HT-1080-NT fibrosarcoma viability, CellTiter-Glo ATP luminescence, 48 h;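 note: NT is the 2HG producing partner of a matched IDH1 knockdown line; potency is the fitted concentration of half-maximal effect; 0% = DMSO-treated cells and -100% = media-only wells without cells; nearly all actives have a fitted effect of over 55% in size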
#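 HT-1080-NT fibrosarcoma cells (2HG-overproducing), 750 cells/well in RPMI with 5% FBS, dosed after 2 h and incubated 48 h at 37C. CellTiter-Glo luminescence normalized to DMSO and no-cell wells; concentration-response curves fitted and classed.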
# TDP1 cell noCPT = qHTS for Inhibitors of human tyrosyl-DNA phosphodiesterase 1 (TDP1): qHTS in cells in absence of CPT; DT40 Tdp1-/- hTDP1 cells, no CPT, ATP luminescence, 48 h; Potency, µM (highest dose often 46.2 µM), inactives show at the highest dose activity change, negative = growth inhibition, usual class: inhibitors; actives 15% (n = 420,000); note: potency is the fitted concentration of half-maximal effect; nearly all actives have a fitted effect of over 55% in size
#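 Luminescent ATP content (CellTiter-Glo) served as the growth readout. Knockout chicken DT40 cells expressing human TDP1 were exposed to compounds without camptothecin for a minimum 48 hr at 37 °C.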
# HT1080 IDH1KD tx = toxicity to HT-1080 IDH1 knockdown cells (counter line); Potency, µM (titrated, usually from 46.1 µM), without a hit: at the highest dose activity, negative = toxicity, hits mostly cytotoxic; AID 686971; actives 2% (n = 360,000); HT-1080 IDH1 knockdown viability, ATP luminescence, 48 h;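 note: potency is the fitted concentration of half-maximal effect; 0% = DMSO wells and -100% = cell-free medium wells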
#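 Luminescent ATP read-out (CellTiter-Glo, 10 min at room temperature) after 48 h compound exposure at 37 °C gave viability of IDH1-knockdown HT-1080 cells. Activity was normalised to DMSO and cell-free wells, then fitted as concentration-response curves.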
# TDP1 cell CPT = DT40-hTDP1 cell growth loss with CPT; chicken DT40 Tdp1-/-;hTDP1 cells + 20 nM CPT, ATP luminescence, 48 h; Potency, µM (series often up to 46.2 µM), inactives show at the top dose activity change, negative = growth inhibition, actives largely listed as inhibitors; actives 12% (n = 420,000); note: potency is the fitted concentration of half-maximal effect; nearly all actives have a fitted effect of over 55% in size
#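 Chicken DT40 Tdp1-/- cells stably complemented with human TDP1 were seeded at 400 cells/well in medium containing 20 nM camptothecin, exposed to pin-transferred compounds, and grown at 37 °C for at least 48 hr. Viability was read as ATP luminescence.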
# IL1B secr inh = blocks inflammasome-driven IL-1 beta release; THP-1 LPS/ATP IL-1B secretion, AlphaLISA, 16 h; hits give low values; activity change, % at 57.5 µM; actives 4.7% (n = 360,000); AID 743279; in the data active = activity change below about -50%; inconclusive = mostly about -30% to -49%
#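 Secreted IL-1B measured by AlphaLISA bead assay after 16 h compound exposure of THP-1 cells; compounds (final up to 57.5 uM) added 1 h before LPS (250 ng/mL) and ATP (1.25 mM) stimulation; lower signal means less secretion.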
# Active calls of the source: *; i = inactive; ? = inconclusive; / = no result given; [ ] = dose if it differs, or a comment. Unless noted, calls come from the whole dose curve; as a rule, active = well fitted curve in the direction sought with a large enough effect; inconclusive = small, poorly fitted or top-dose-only effect, or another doubt; inactive = no such curve, though single readings can be large; an effect the other way counts as inactive or inconclusive. Unless noted, % is set by controls: 0 for no effect and ±100 for the full control effect.
SMILES,HT1080NT lethal,TDP1 cell noCPT,HT1080 IDH1KD tx,TDP1 cell CPT,IL1B secr inh
C=C(c1ccc(O)cc1)c1ccc(O)cc1,-30%,?,?,-6%,-59*
CCCCN(CC)C(=O)Cn1ncc2c3ccccc3n(CCC)c2c1=O,-20%,23µM*,-19%,?,-21
CCc1nc2cccnc2n1-c1ccc(CC(=O)NCCOC)cc1,6%,-6%,4%,-3%,3
O=C(CSc1nnc2ccc(-c3ccccn3)nn12)Nc1ccccc1F,3%,6%,1%,-26%,-5
COc1cc(CNc2ncnc3c2ncn3[C@H]2CN(Cc3ccc(-c4ccccc4)cc3)C[C@@H](CO)O2)cc(OC)c1OC,?,12µM*,?,8.2µM*,0
COc1ccc(-c2coc3c(C(=O)NCC4CC4)cccc23)c(C)c1,?,26µM*,?,6.5µM*,0
O=C(N/N=C/c1ccc(O)cc1)c1cncc(Br)c1,20%,1%,13%,2%,-11
COc1ccc(-c2csc(N(CC3CCCO3)C(=O)c3cccs3)n2)cc1 (stereo unspecified),-7%,?,-25%,12µM*,38
CC(C)Nc1nc(NC2CCCC2)nc(N2CCOCC2)n1,-1%,?,0%,?,-99*
COc1ccccc1-c1cc2c(c3c1ccn3C)C1CCC2C1 (stereo unspecified),0%,?,1%,?,-8
O=C(C[n+]1cc(Br)cc2ccccc21)c1ccc(Br)cc1,-14%,?,-17%,?,-66*
COc1cc(S(=O)(=O)N2CC(=O)Nc3ccccc32)ccc1NC(C)=O,6%,-3%,3%,11%,42
O=C(c1ccc(-c2cccc(C(F)(F)F)c2)o1)N1CCCCCCC1,11%,-12%,0%,?,-5
O=C(O)c1ccc(Oc2cc(Oc3ccc(C(=O)O)cc3)cc([N+](=O)[O-])c2)cc1,11%,-7%,16%,-5%,-1
COc1ccc(CCNC(=O)c2ccc3c(c2)N(Cc2ccc(C)cc2)CCS3)cc1OC,-9%,16µM*,-9%,18µM*,-14
CN1CCN(C(c2cccnc2)c2ccc3cccnc3c2O)CC1 (stereo unspecified),3%,16µM*,7%,?,0
Cn1c(SCc2cccc(F)c2)nnc1-c1ccncc1,28%,2%,-2%,-13%,6
O=C(N/N=C/c1ccc2c(c1)OCO2)c1ccc(NS(=O)(=O)c2cccs2)cc1,-21%,7%,?,6%,-60*
CCOc1ccc(CCNC(=O)c2cccc(-n3c(C)nc4cccnc43)c2)cc1,/,16µM*,/,23µM*,/
Cc1ccc(CN(CC2CCCO2)C(=O)CN2C(=O)C(C(C)C)Oc3ccccc32)o1 (stereo unspecified),-1%,?,-21%,26µM*,-15
O=C(CCN1CCN(Cc2ccccc2)CC1)NNC(=O)Nc1cccc([N+](=O)[O-])c1,1%,8%,3%,-2%,i
COc1ccc(OCCn2c(CCNC(=O)C3CCCCC3)nc3ccccc32)cc1,/,13µM*,/,?,/
Cc1ccccc1NC(=O)Nc1nc(C(N)C2CCCCC2)cs1 (stereo unspecified),?,?,?,23µM*,-54*
CCC(=O)Nc1cc(-c2nc3ccccc3s2)c(Cl)cc1Cl,/,-27%,/,-13%,/
O=C(/C=C/c1cccc(F)c1)N1CCc2ccccc21,-4%,?,-9%,-13%,4
SMILES,HT1080NT lethal,TDP1 cell noCPT,HT1080 IDH1KD tx,TDP1 cell CPT,IL1B secr inh
CC1(C)NC(=O)N(CCC(=O)Nc2cc(C(F)(F)F)ccc2Cl)C1=O,-5%,18%,-3%,-11%,10
COc1ccc(OCC(=O)N2CCN(S(=O)(=O)c3ccc4c(c3)OCCO4)CC2)cc1,-8%,?,-7%,?,?
COc1cc(-c2c(OC)cccc2OC)cc2c1OCCN(C(=O)CCC(=O)c1ccc(F)cc1)C2,/,-7%,/,-90%[9.04 µM],/
COc1cc(C2CC(=O)Nc3c2c(C)nn3-c2nc(C)cc(C)n2)cc(OC)c1O (stereo unspecified),/,-9%,/,-4%,/
COc1ccc(-c2noc(CCC(=O)NCc3cccnc3)n2)cc1OC,12%,-12%,12%,1%,20
CC(C)Cn1c(N)c(C(=O)COC(=O)/C=C/c2ccccc2)c(=O)n(C)c1=O,-30%,?,-9%,15µM*,-19
CCOc1ccccc1OCC(=O)Nc1cccc(S(=O)(=O)N2CCCCCC2)c1,-8%,?,-7%,?,-14
N#Cc1ccccc1NC(=O)COC(=O)/C=C/c1ccc(S(=O)(=O)N2CCOCC2)cc1,3%,-8%,11%,6%,-8
O=C(c1ccc(Cl)cc1)N1CCN(c2ccnc3cc(Cl)ccc23)CC1,?,13µM*,-28%,?,-92*
Cc1[nH]c2ccccc2c1/C=N/Nc1nc(Nc2ccc(F)cc2)nc(N2CCOCC2)n1,-4%,-24%,0%,-21%,1
O=C1NC[C@@H](CCCCN2CCN(CCc3ccc(O)cc3)C(=O)C2=O)N(Cc2ccccc2)C1=O,21%,-4%,?,15%,49
Cc1cc(NC(=O)c2cc3ccccc3o2)ccc1NC(=O)c1ccccc1,1%,?,7%,-24%,?
O=C(Nc1cccs1)Nc1c(F)c(F)c(F)c(F)c1F,4%,16µM*,2%,21µM*,-26
COC(=O)c1cc(NC(=O)CN(c2ccc(OC)cc2)S(=O)(=O)c2ccc(F)cc2)ccc1Cl,-11%,18µM*,-9%,18µM*,0
CCOC(=O)c1ccc(NC(=O)CCc2nc3cccnc3n2Cc2cccs2)cc1,/,18µM*,/,?,/
COc1cc(OC)cc(C(=O)NC(C(=O)Nc2ccc3c(c2)OCO3)C(C)C)c1 (stereo unspecified),-2%,?,-2%,0%,-21
CSc1ccccc1CNc1nc(NCC2CC2)nc2ccsc12,18µM*,21µM*,21µM*,15µM*,-106*
Cc1cccc(C)c1OCCCn1c(CCNC(=O)C2CCCCC2)nc2ccccc21,/,18µM*,/,15µM*,/
CCCCNc1ccc(C(F)(F)F)cc1S(=O)(=O)NCCc1ccc(F)cc1,?,6.5µM*,?,18µM*,-63*
